Test results as given in PubChem BioAssay AID618 (Sanford-Burnham Center for Chemical Genomics, 2007).
Among all 87,000 compounds or so, about 540 (0.62%) were called active. The rule behind the calls is not given here. Only a selection was taken, and actives are over-represented in it overall. Entries with a potency or affinity are not part of this list.

Assay: MT1-MMP gene expression reporter suppression – cell-based, luciferase reporter, luminescence (AID 618);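 note: actives suppress MT1-MMP promoter-driven transcription so potencies describe inhibitors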
Conditions: MT1-MMP promoter luciferase reporter cells

Row | SMILES | outcome
1 | CC(C)(C)c1ccc(C(=O)C=[N+]=[N-])cc1 | inactive
2 | CN(C)S(=O)(=O)c1ccc(C(=O)Nc2ccc(CCC(=O)N3CCCC3)cc2)cc1 | inactive
3 | CCC1CCCCN1C(=O)Cn1c(C(=O)OC)cc2ccsc21 (centres undefined) | inactive
4 | COC(=O)c1ccc(S(=O)(=O)c2ccccc2)c(N)c1 | inactive
5 | COc1ccc(NC(=O)C2C(=O)N(C)C3(C)CC2c2ccccc2O3)cc1 (centres undefined) | inactive
6 | COC(=O)c1ccc(CSc2nnc(SCc3ccc(C(=O)OC)o3)s2)o1 | inactive
7 | O=C(O)c1ccc(COc2cccc(CO)c2)cc1 | inactive
8 | COc1ccc(Nc2nc(N3CCCC3)c3ccccc3n2)cc1 | inactive
9 | Cc1cc2c(N)cccc2nn1 | inactive
10 | CC(=O)Nc1c2c(nn1-c1ccc(C)cc1C)CSC2 | inactive
11 | c1ccc(-c2ccccn2)nc1 | inactive
12 | Cc1ccc(NC(=O)CS(=O)CC(=O)N(c2ccc(C)cc2)C(C)C(=O)NC2CCCCC2)cc1 (centres undefined) | inactive
13 | Cc1ccc(C)c(N(CC(=O)NC2CCCCC2)C(=O)CCC(=O)Nc2ccccn2)c1 | inactive
14 | CCOc1ccccc1NC(=O)C1C2C=CC(C2)C1C(=O)O (centres undefined) | inactive
15 | O=C(NCc1ccc2c(c1)OCO2)c1c[nH]c2ccc(S(=O)(=O)N3CCOCC3)cc2c1=O | inactive
16 | CC(=O)Nc1ccc(NC(=O)C2CCCN(c3ncccn3)C2)cc1 (centres undefined) | inactive
17 | CCn1c(SCC(=O)N2CCN(c3ccc(F)cc3)CC2)nc2ccccc2c1=O | inactive
18 | O=C(Oc1ccnc2cc(Cl)ccc12)N1CCOCC1 | inactive
19 | COc1ccc(OC)c(NC(=O)Cc2coc3cc(C)cc(C)c23)c1 | inactive
20 | O=C(NC1CCCCC1)N(CCN1CCOCC1)Cc1cc2cc3c(cc2[nH]c1=O)OCCO3 | inactive
21 | COc1ccc(NC(=O)c2cc(OC)c(OC)c(OC)c2)cn1 | inactive
22 | Cc1ccc(OCC(=O)Nc2cccc(O)c2)cc1C | inactive
23 | Cc1ccc2c(c1)CCCN2C(=O)C1CCCO1 (centres undefined) | inactive

Row | SMILES | outcome
24 | O=C1C(C=Nc2ccccc2O)=C(O)c2ccccc21 | inactive
25 | CCC(C)(C)n1nnnc1C(c1ccc2ncccc2c1)N1CCN2CCCC2C1 (centres undefined) | inactive
26 | Cc1c(C(=O)N2CC(C)OC(C)C2)sc2nc(-c3ccccc3)cn12 (centres undefined) | inactive
27 | COc1cccc(Oc2nnnn2-c2ccccc2)c1 | inactive
28 | COc1ccccc1-c1nnc(SCC(=O)O)n1C | inactive
29 | O=S(=O)(c1ccc(Br)cc1)N1CCCN(Cc2ccccc2F)CC1 | inactive
30 | Cc1ccc(C(=O)/C=C/Nc2ccccc2C(N)=O)cc1 | inactive
31 | COc1ccc(C2C(=O)c3ccccc3C2=O)c(OC)c1 | inactive
32 | CCCCOC(=O)C1C2C=C[C@]3(CN(CCCOC)C(=O)[C@H]13)O2 (some centres undefined) | inactive
33 | CCn1c(=O)n(CC(=O)NC2CCCC(C)C2C)c(=O)c2ccccc21 (centres undefined) | inactive
34 | Cc1c(C(=O)N2CCOCC2)sc2nc(-c3ccccc3)cn12 | inactive
35 | CCN1C(=O)C2C(c3ccccc3F)NC(Cc3ccc(O)cc3)(C(=O)OC)C2C1=O (centres undefined) | inactive
36 | O=C(/C=C/NNC(=O)c1ccccc1)c1ccccc1 | inactive
37 | O=C(Nc1nnc(-c2ccco2)s1)c1ccccc1 | inactive
38 | O=C(Nc1ccc(N2CCCC2)cc1)c1cccc(F)c1 | active
39 | COc1cccc(-c2cc(C(=O)Nn3cnnc3)c3ccccc3n2)c1 | inactive
40 | Cc1c(C(N)=O)sc2nc(-c3ccccc3)cn12 | inactive
41 | CC(C)(C)C(=O)Nc1ccc(-c2cn3ccsc3n2)cc1 | active
42 | CSc1sc(C(=O)O)c2c1C(=O)CCC2 | inactive
43 | O=C1NC2(CCOc3ccccc32)C(=O)N1CC(=O)N(Cc1ccccc1)C1CCS(=O)(=O)C1 (centres undefined) | inactive
44 | O=C(Nc1nncs1)C1COc2ccccc2O1 (centres undefined) | inactive
45 | O=C(O)c1cccc(NC(=O)C2CCCO2)c1 (centres undefined) | inactive
46 | COC(=O)CSc1nc2ccc(C)cc2[nH]1 | inactive

Row | SMILES | outcome
47 | Cc1ccc(-n2nc(-c3ccc(N)cc3)cc2N)cc1 | inactive
48 | O=C(Cn1cnc2c(nnn2Cc2ccc(F)cc2)c1=O)OCc1ccccc1 | inactive
49 | CCOc1ccc(C2Oc3nc(SC)nnc3-c3ccccc3N2C(C)=O)cc1OC (centres undefined) | inactive
50 | COc1ccc(NC(=O)C(CC(C)C)NC(=O)c2ccccc2C)cn1 (centres undefined) | inactive
51 | N#CC1(Nc2ccccc2)C(=O)Nc2ccccc21 (centres undefined) | inactive
52 | Cn1c(-c2ccco2)nc2cc3ccccc3cc21 | active
53 | c1ccc2sc(-c3ccc4c(c3)OCO4)nc2c1 | inactive
54 | O=C(N/N=C/C=C/c1ccccc1)c1ccccc1Br | inactive
55 | Cc1ccc2c(c1)c1c3n2CCN(C(=O)C2CC2)C3CCC1 (centres undefined) | inactive
56 | CCOC(=O)Cc1csc(SCC(=O)Nc2sc3c(c2C(N)=O)CCC3)n1 | inactive
57 | CCn1ncc(Br)c1C(=O)Nc1ccc(C(=O)OC(C)C)cc1 | inactive
58 | CCOc1ccccc1CNC(=O)C1CCCN(c2nc3ccccc3o2)C1 (centres undefined) | inactive
59 | CCN1CCN(c2ncnc3c2cnn3-c2ccc(Cl)cc2)CC1 | inactive
60 | Cc1nnc(SCC(=O)c2cc(C)n(C3CC3)c2C)s1 | inactive
61 | CC1CCN(C(=O)COc2ccccc2F)CC1 | inactive
62 | OC(CCN1CCCC1)(c1ccccc1)C1CCCCC1 (centres undefined) | inactive
63 | COc1ccccc1OCC(=O)Nc1nc(-c2ccc(S(=O)(=O)N3CCOCC3)cc2)cs1 | inactive
64 | COc1cc2c(cc1NC(=O)CN1C(=O)NC3(CCc4ccccc43)C1=O)oc1ccccc12 (centres undefined) | inactive
65 | CCOC(=O)c1[nH]c(C)c(C(=O)OCC(=O)N2CCc3ccccc32)c1C | inactive
66 | c1ccc(N2CCN(c3nc4cc5c(cc4s3)OCO5)CC2)cc1 | inactive
67 | CC(=O)NC(C1C(=O)CC(C)(C)CC1=O)(C(F)(F)F)C(F)(F)F | inactive
68 | Cc1cc(C)nc(SCCn2c(N(C)Cc3ccccc3)nc3c2c(=O)n(C)c(=O)n3C)n1 | inactive
69 | CN(C(=O)c1ccco1)c1nnc(C23CC4CC(CC(C4)C2)C3)s1 | inactive

Row | SMILES | outcome
70 | CCCCS(=O)(=O)/C=C\C1C2C=CC(C2)C1S(=O)(=O)CCCC (centres undefined) | inactive
71 | CCOC(=O)c1c(C)oc2c(F)c(F)c(F)c(F)c2c1=O | active
72 | COC(=O)c1ccccc1NC(=O)c1ccc(-c2cccc(Cl)c2)o1 | inactive
73 | c1ccc(C2CC(c3ccccc3)n3ncnc3N2)cc1 (centres undefined) | inactive
74 | NS(=O)(=O)c1ccc(Nc2nc(-c3ccc4ccccc4c3)cs2)cc1 | inactive
75 | COc1ccc(OC)c(Nc2nc(N)nc(-c3cc4ccccc4o3)n2)c1 | inactive
76 | COc1ccc(CNC(=O)[C@H](C)[C@H]2C[C@]2(C)[C@H](NC(=O)OCc2ccccc2)c2ccccc2)cc1OC | inactive
77 | Cc1ccc2nc(-c3cccnc3)oc2c1 | inactive
78 | O=C(/C=N/O)Nc1ccccc1C(=O)O | inactive
79 | O=C(C1c2ccccc2Oc2ccccc21)N1CCN(c2ccc(Cl)cc2)CC1 | inactive
80 | CSc1nc2sc3c(c2c(=O)n1C)CCC(C)C3 (centres undefined) | inactive
81 | Cc1oc2c(c1C(=O)c1ccccc1)C(=O)C(=O)c1ccccc1-2 | active
82 | COc1cc(CN2CCN(S(=O)(=O)c3ccc(F)cc3)CC2)cc(OC)c1OC | inactive
83 | COC(=O)c1sc(NC(=O)COc2ccc(OC)cc2)nc1C | inactive
84 | COc1ccc(NC(=O)/C(Cl)=C(/Cl)S(=O)(=O)Cc2ccccc2)cn1 | active
85 | CCN(CC)CCCNC(=O)c1[nH]c(C)c(C(=O)NC2CCCCC2)c1C | inactive
86 | Clc1cc(Cl)c(OCc2nc(-c3ccccn3)no2)cc1Cl | inactive
87 | CCOc1nc(C)ccc1-c1noc(-c2ccco2)n1 | inactive
88 | O=S(=O)(Nc1cccc2c1ccc1cccn12)c1cccs1 | inactive
89 | CCOc1ccc(OCc2cccc(C(=O)O)c2)cc1 | active
90 | O=C(COC(=O)c1cccs1)c1ccccc1 | inactive
91 | c1ccc(N2CCN(c3nc4cc5c(cc4s3)OCCO5)CC2)cc1 | inactive
92 | CCOC(=O)CSC1=C(C#N)C(c2ccc(C)s2)CC(=O)N1 (centres undefined) | active

Row | SMILES | outcome
93 | c1ccc(-n2nnc3c(N4CCOCC4)ncnc32)cc1 | active
94 | Cc1ccc(C(=O)NCc2cccs2)cc1S(=O)(=O)N1CCCCC1 | inactive
95 | Cc1ccc(S(=O)(=O)NC2=NCN(C3CCCCC3)CN2)cc1 | inactive
96 | Cc1occc1-c1nc(-c2ccccn2)no1 | inactive
97 | O=C(NCCCN1CCOCC1)c1ccccc1 | inactive
98 | Cc1ccc(S(=O)(=O)Nc2cccc3ncccc23)s1 | active
99 | Cc1nc(NC2=NCN(CCN3CCOCC3)CN2)nc2c(C)cccc12 | inactive
100 | CC1(C)CC(=O)C2=C(C1)Nc1ccccc1NC2c1cccnc1 (centres undefined) | inactive
101 | CCOC(=O)c1cc(C)sc1NC(=O)CCC(=O)O | inactive
102 | CCc1ccc2oc(-c3cc(N)cc(C)c3O)nc2c1 | inactive
103 | COc1ccc2nc(-c3ccccc3)[nH]c2c1 | active
104 | O=S(=O)(NCCOCC(F)(F)C(F)F)c1ccc2oc3ccccc3c2c1 | inactive
105 | Cc1nc(-c2ccccc2)cs1 | inactive
106 | Cc1ccc(C2CC(c3ccco3)n3nc(N)nc3N2)cc1 (centres undefined) | inactive
107 | COc1ccc(CCNC(=O)N2CCOCC2)cc1 | inactive
108 | O=C(c1ccco1)N1CCN(C(=O)N2c3ccccc3Sc3ccccc32)CC1 | active
109 | Nc1ccc2nc(-c3ccc(N)c(Cl)c3)[nH]c2c1 | inactive
110 | COc1cccc(-c2ccc(C#N)c(OC(=O)c3ccc(Cl)cc3)n2)c1 | inactive
111 | Cc1cc(Nc2ccccc2N2CCOCC2)n2ncnc2n1 | inactive
112 | CN(C)CCCN1c2ccccc2Sc2ccc(C(F)(F)F)cc21 | inactive
113 | Cc1ccc(NC(=O)CN(C)C(=O)CSc2nc3ccccc3c(=O)n2Cc2ccco2)cc1 | inactive
114 | COc1cccc(CN2C(=O)c3ccccc3C2C(=O)NCC2CCCO2)c1 (centres undefined) | inactive
